Results on 108 compounds are retold here after PubChem BioAssay AID623868 (Vanderbilt High Throughput Screening Facility, 2012).

Each structure is given as a SMILES string. In all, about 2,100 compounds went through this assay and about 760 (36%) were called active. These entries were drawn from the full list. Values without a mark were called inactive.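 Rule for the calls: active = thallium-flux fluorescence traces judged by eye to show enhanced or reduced glutamate response, manual score 1 or -1, so both directions (some results past the limit were not filed as active); inactive = the rest, including fluorescent or raised-baseline compounds.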

The nature of the test: thallium influx changes without GIRK channels – cell-based, HEK-293 rmGlu8, no GIRK, thallium flux, counter-screen for GIRK activator project, confirmation (AID 623868).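 Note: extra codes mark interference with 3 for fluorescent and 4 for baseline rise.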 The conditions noted are these: thallium flux fluorescence, at 10 µM, actives lie on both sides, codes: 1 enhancer, -1 blocker, 0 none, thallium stimulus containing EC20 glutamate. In general terms: The purpose of a counterscreen is to sort out artefacts and off-target activity.
Regarding `O=C(c1ccc(Br)o1)N1CCN(c2ccc3nnc(-c4ccc(F)cc4)n3n2)CC1`, the manual score is -1 (active).
As for `CCOC(=O)CSc1nc2ccc(Nc3nc(N4CCOCC4)nc(N4CCOCC4)n3)cc2s1`, the figure is 0.
Regarding `COc1ccc(NC(=O)CSc2nc3ccccc3c(=O)n2CCCN2CCCCC2)c(OC)c1`, the manual score was 0.
As for `Cc1ccc(C)c(NC(=S)c2nc3ccccc3s2)c1`, the manual score is 1 (active).
`CN1CCN(Cc2cccc(Oc3ccc(Cl)cc3)c2)CC1`: the manual score is 0.
On to `O=C(CNC(=S)NC(=O)c1cccs1)c1ccccc1`, for which the manual score is 1 (active).
Regarding `C=CCn1c(SCC(=O)Nc2sccc2C(N)=O)nc2ccc(Cl)cc2c1=O`, the manual score was 1 (active).
Then `O=C(Cn1nc(Cc2ccncc2)c2ccccc2c1=O)N1CCN(C(=O)c2ccco2)CC1`, with 0; and `CCCCn1c(=O)[nH]c2nc3cc(N)ccc3nc2c1=O`, with 3; and `COc1cc(NC(=O)CS(=O)(=O)c2ccc(C)cc2)cc(OC)c1OC`, with 0.
On to `C=CCn1c(SCC(=O)Nc2sc(C)c(C)c2C(=O)OCC)nnc1-c1sc(N)nc1C`, for which the manual score is -1 (active).
Regarding `CCc1ccc(/C=c2\s/c(=C\C(=O)C(C)(C)C)[nH]c2=O)cc1`, the manual score is 0.
Then `COc1ccc(C(OC(=O)c2cccs2)C(=O)NCC2CCCO2)cc1` (stereo not drawn), with 0; and `S=C1Nc2ccccc2Sc2ccc(Cl)cc21`, with 0.
As for `CCCCCCN1C2=NCCN2c2ccccc21`, the manual score is 0.
As to `O=C(Nc1nnc(-c2ccco2)o1)c1ccc2ccccc2c1`, the manual score is 1 (active).
On to `Cc1ccc(Nc2n[nH]c(C)c2[N+](=O)[O-])cc1C`, for which the manual score is 0.
Turning to `CC(C)(C)c1ccc(SCC(N)=O)cc1`, the manual score is 0.
Regarding `Cc1ccc2c(c1)N(CC(=O)N(Cc1ccccn1)Cc1ccco1)C(=O)C(C(C)C)O2` (stereo not drawn), the manual score was 0.
Take `O=C(Nc1ccc2c(c1)OCCO2)NC12CC3CC(CC(C3)C1)C2`: the manual score is 0.
Then `C/C(CC(=O)NCC(C)C)=N\NC(=O)COc1cc(C)c(Br)cc1Br`, with 0.
As for `CCc1ccc(C(=O)OCC(=O)Nc2cccc(S(=O)(=O)NC3=NCCCCC3)c2)cc1`, the manual score is 0.
As for `O=C(NC(=S)Nc1ccccc1Cl)c1csnn1`, the manual score was 1 (active).
Then `Cc1ccc(C(=O)NNC(=S)Nc2cccc3ccccc23)s1`, with 1 (active); and `CN(C)S(=O)(=O)c1cccc(NC(=O)Cc2ccc(Cl)cc2)c1`, with 0; and `CC1(C)CC(=O)C2=C(C1)OC(/N=C/N1CCOCC1)=C(C#N)C2c1ccccc1` (stereo not drawn), with -1 (active).
As for `COc1ccc(CO/N=C/c2c(C)[nH]c(=O)[nH]c2=O)cc1`, the figure is 0; as for `Cc1cccc(C)c1NC(=S)NC(=O)c1ccccc1F`, 1 (active).
As to `COc1ccc(C(=O)CC(=O)C(=O)NCCc2cccc(C)c2)cc1`, the manual score was 0.5.
Take `CC(C)NS(=O)(=O)c1ccc(OCC(=O)Nc2ccc3c(c2)OCO3)c(Cl)c1`: the manual score is 0.
For `CCOC(=O)c1c2n(c3c(NCc4ccccc4)ncnc13)CCCC2`, the manual score was -1 (active).
Take `CC(C)(C)c1nnc(N/N=C/c2ccccc2)n(N)c1=O`: the manual score is 0.
For the compound `O=C1CC(c2ccco2)Sc2nc3ccccc3n21` (stereo not drawn), the manual score was 0.
For the compound `O=C(N/N=C/c1ccccn1)c1ccc(Br)cc1`, the manual score is 1 (active).
On to `Cc1cccc2sc(NC(=O)Cn3cccc3)nc12`, for which the manual score was 1 (active).
As for `Cc1c(N2C(=O)CS/C2=N\N=C\c2ccccc2O)c(=O)n(-c2ccccc2)n1C`, the manual score is 0.
In the case of `Cc1ccc(/C(O)=C2\C(=O)C(=O)N(c3cc(C)on3)C2c2cccc(Br)c2)cc1` (stereo not drawn), the manual score is -1 (active).
Take `CCOC(=O)c1c(-c2ccc(C)o2)csc1NC(=S)NC(=O)c1cccs1`: the manual score is 0.
As for `CC1=C(C(=O)OCC2CCCO2)C(c2ccc(C)o2)C2=C(CC(c3ccc(F)cc3)CC2=O)N1` (stereo not drawn), the figure is -1 (active); as for `C=CCn1c(=S)[nH]c2nc3c(cc2c1=O)CCCC3`, 1 (active).
In the case of `O=C(Nc1nnc(-c2cccs2)o1)c1cccc(F)c1`, the manual score is 1 (active).
Take `CCCCCCCCc1nc(=S)[nH][nH]1`: the manual score was 1 (active).
With `O=C(CSc1nc(-c2ccccc2)cc(=O)[nH]1)N1CCc2ccccc21`, the manual score is 0.
As for `CC(NC(=O)COc1ccccc1)C(=O)NC1=NCCS1` (stereo not drawn), the figure is 0; as for `COC(=O)c1onc(C(=O)c2ccccc2)c1C(=O)OC`, -1 (active).
Regarding `C=CCOn1c(=O)c(-c2cccs2)[n+]([O-])c2ccccc21`, the manual score was 3.
Then `Cc1ccccc1OCC(=O)N/N=C/c1cccn1C`, with 0.
Regarding `CCSc1nnc(NC(=O)c2nn(C(C)C)c(=O)c3ccccc23)s1`, the manual score was -0.5.
Then `Cc1sc2ncnc(SCc3ccco3)c2c1C`, with 0.
Then `NC(=O)COc1ccc(C2c3c(oc4ccccc4c3=O)C(=O)N2CC2CCCO2)cc1` (stereo not drawn), with 0; and `Cc1ccc2c(Cl)cc(Cl)c(OCC(=O)NCc3ccco3)c2n1`, with 1 (active); and `Cc1ccc(NC(=S)NCc2ccccc2)cc1[N+](=O)[O-]`, with 0.
Regarding `O=C(Nc1ccccc1C(=O)O)c1ccc(NC(=O)c2ccc(Br)o2)cc1`, the manual score is -1 (active).
With `C=CCNc1nc(N2CCCC2)nc2ccccc12`, the manual score was 0.
For the compound `O=C1CC(C(=O)Nc2ccc(Br)cc2)C2(CCCC2)O1` (stereo not drawn), the manual score was 0.
As for `Fc1ccc2nc(Nc3nc4c(F)cccc4s3)sc2c1`, the manual score is 1 (active).
For the compound `COC(=O)C1=NN(c2ccccc2)C2C(=O)N(c3ccccc3OC)C(=O)C12` (stereo not drawn), the manual score was 0.
As to `COc1cc(OC)cc(C(=O)NC(=S)N2CCN(c3ccc(C(F)(F)F)cc3[N+](=O)[O-])CC2)c1`, the manual score is 1 (active).
Turning to `O=C(CCCc1nc(-c2ccc(Cl)cc2)no1)Nc1cccnc1`, the manual score was 0.
As for `O=[n+]1cc(-c2ccccc2)n([O-])c2c1CCC2`, the figure is 0; as for `CCCc1nc2scc(-c3ccccc3)c2c(=O)n1N`, 0; as for `Cc1ccc(C)c(N=C2CCCN2Cc2ccccc2)c1C#N`, -1 (active).
Take `O=C(O/N=C\c1ccc(N2CCCCC2)c([N+](=O)[O-])c1)c1c(F)cccc1F`: the manual score is 0.
As to `CCSc1ccccc1C(=O)Nc1cccnc1`, the manual score is 0.
For `CCCN(CCC)CC(O)Cn1cc(/C=C/C(=O)c2cccs2)c2ccccc21` (stereo not drawn), the manual score is 3.
Then `CCCCOC(=O)c1ccc(NC(=S)NC(=O)c2c(Cl)cnn2C)cc1`, with 0.5; and `CC(c1ccc(Cl)cc1)n1c(-c2ccc3ccccc3n2)n[nH]c1=S` (stereo not drawn), with 1 (active).
As to `CC1=NN(c2ccccc2)C(=O)/C1=C\c1c(C)[nH]n(-c2ccccc2)c1=O`, the manual score was 0.
`Cc1ccc2cccc(Oc3nnnn3-c3ccccc3)c2n1`: the manual score was 0.
As for `CCOc1ccccc1NC(=O)CSc1nnc(-c2ccccn2)n1Cc1ccco1`, the figure is -1 (active); as for `FC(F)(F)c1cccc(N2CCN(C(=S)NC3CCCCC3)CC2)c1`, 0; as for `Cc1nn2c(NCCCN(C)C)c3c(nc2c1-c1ccccc1)CCC3`, 0.
`O=C(c1cc2nc(-c3ccccc3)cc(-c3ccccc3)n2n1)N1CCN(C(=O)c2ccco2)CC1`: the manual score was -0.5.
Take `COC(=O)c1ccc(C(=O)NC(=S)Nc2nc3c(s2)CCCC3)cc1`: the manual score is 1 (active).
Regarding `Fc1cccc(/C=N/NC(=S)Nc2ccccc2Cl)c1`, the manual score was 1 (active).
Regarding `Cc1ccccc1-n1nnc2c(=O)oc3ccccc3c21`, the manual score is -1 (active).
Then `Cc1ccccc1NC(=S)NNC(=O)c1csc2c1CCC(C)C2` (stereo not drawn), with 1 (active).
On to `Cc1nc(SC2CCOC2=O)c2c(C)c(C)sc2n1` (stereo not drawn), for which the manual score is 1 (active).
Turning to `COC(=O)c1ccc(NC(=O)CSc2nnc(COc3ccccc3)n2C)cc1`, the manual score is 3.
Take `CCc1nnc(NC(=O)CSc2nnc(C3CCCCC3)n2-c2cccc(Cl)c2)s1`: the manual score is -0.5.
As for `Cc1ccc2nc(-c3ccc(O)cc3)c(Nc3ccc4c(c3)OCCO4)n2c1`, the figure is -1 (active); as for `Cc1cccc(NC(=O)COc2ccc(Br)cc2/C=N/O)c1`, 0.
As for `O=C(NNC(=O)c1cccnc1SCc1cccc([N+](=O)[O-])c1)c1ccccn1`, the figure is 1 (active); as for `O=C(NC(=S)Nc1ccccc1)c1cc(-c2ccccc2)nc2ccccc12`, 0.5.
As for `COc1ccc(CN(C)CC(=O)NC(=O)NCc2ccccc2)cc1OC`, the manual score is 0.
Then `CCOc1ccccc1Cn1c(=O)oc2ccc(C)cc21`, with 0; and `S=C(N/N=C/c1ccccc1)N1CCOCC1`, with 1 (active); and `O=C(COC(=O)C1CC2C=CC1C2)Nc1ccc2c(c1)OC(F)(F)O2` (stereo not drawn), with 0.
Then `Cc1ccc(C(=O)NNC(=S)NC(=O)c2ccc(Cl)cc2Cl)cc1`, with 1 (active).
Regarding `COc1cc(OC)c2nc(C)c3c(c2c1)N(c1ccc(O)cc1)CC3`, the manual score is 0.
As to `Clc1ccccc1-c1nnc2sc(-c3ccccn3)nn12`, the manual score was 0.
As to `O=C(NC(=S)Nc1ccccc1N1CCCC1)c1ccccc1[N+](=O)[O-]`, the manual score is 1 (active).
Consider `CCOC(=O)C1=C(C)NC2=C(C(=O)C(C(=O)OCC)C(c3ccccc3OC)C2)C1c1ccccn1` (stereo not drawn), for which the manual score is 0.
As to `CCOC(=O)c1c(CNCCN(CC)CC)n(C)c2cc(Br)c(OC)cc12`, the manual score was 0.
`CC1(C)Cc2cccc(OCC(=O)Nc3ccccc3N3CCOCC3)c2O1`: the manual score was 0.
Regarding `Oc1ccccc1CNc1ccc(Br)cn1`, the manual score was 0.
As to `S=C(Nc1ccc(Cl)cc1Cl)Nc1ccccc1Oc1ccccc1`, the manual score is 1 (active).
As for `O=C(c1oc(=O)c2ccccc2c1-c1ccccc1)N1CCN(C2CCCCC2)CC1`, the manual score is 0.
As to `COc1ccc2cc(C(=O)NCC(=O)O)sc(=O)c2c1OC`, the manual score was 0.
Then `CCN(CC(=O)c1c(N)n(C)c(=O)n(C)c1=O)c1cccc2ccccc12`, with 0.
As for `O=C(NC(=S)NCCC1=CCCCC1)c1cncc(Br)c1`, the manual score was 1 (active).
In the case of `CCc1ccccc1N(C)C(=O)CCc1nc(-c2ccc(C)cc2)no1`, the manual score is 0.
`Cn1c(=O)c(NCCc2ccccc2)c2c3c(cccc31)C(=O)c1ccccc1-2`: the manual score is 3.
As to `Cc1ccccc1NC(=S)NC(=O)c1cc(-c2ccccc2)nc2ccccc12`, the manual score is 1 (active).
Then `CCN(CC)CCN1C(=O)c2oc3ccccc3c(=O)c2C1c1ccc(C)cc1` (stereo not drawn), with 0.
As for `CC1(C)CC2CC(C)(CN2C(=S)NC(=O)c2ccccc2Cl)C1` (stereo not drawn), the figure is 1 (active); as for `CCN(CC)C(=O)CSc1nnc(NC(=O)CCc2ccccc2)s1`, 0; as for `Cc1cccc(C(=O)NNC(=O)C(=O)NC(C)(C)C)c1`, 1 (active).
